Screening data from PubChem BioAssay.
Sampled rows, rich in hits. Any-hit rate of the full collection: about 1.2%.
Apoferritin bind – candidate novel general anesthetic via apoferritin binding. Potency, µM (highest dose often 77.5 µM), hits mostly inhibitors. P02791. 0.074% of 350,000 active. apoferritin/1-aminoanthracene competitive binding, fluorescence; also: nearly all actives have a fitted effect of over 20% in size
Target sequence (P02791 2-175 limits assumed): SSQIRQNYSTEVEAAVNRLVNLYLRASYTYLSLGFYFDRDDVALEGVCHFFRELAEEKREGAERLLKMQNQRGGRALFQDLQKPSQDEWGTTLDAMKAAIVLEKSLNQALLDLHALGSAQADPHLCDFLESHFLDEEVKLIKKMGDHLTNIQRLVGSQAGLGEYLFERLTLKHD
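Probe: 1-aminoanthracene (50% saturated, PBS). Protein: horse-spleen apoferritin, 10 uM. Incubation: 10 min, room temperature. Detection: 380 nm excitation, 535 nm emission. Analysis: normalized response, four-parameter Hill.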
ERG Ets-DNA blk – blocks human ERG Ets domain binding to DNA | 0.028% of 370,000 active | fluorescence polarization, His-ERG Ets domain / labelled DNA | Potency, µM (doses to about 76.9 µM), actives largely listed as inhibitors; active = well fitted inhibition curve with a large enough effect in the polarisation, with a control signal flat; inconclusive = small, poorly fitted or top-dose-only effect, or effect the other way, or a change in a side signal; inactive = no such curve, though single readings can be large or run the other way; the % refers to the polarisation;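 also: polarization taken with two DNA probes labelled with fluorescein and Texas red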
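His-tagged ERG Ets domain (1 uM in the protein solution; 300mM KCl, 50mM Tris-HCl, 1mM EDTA, 1mM DTT, pH 7.5) received compound, then a probe mix of 5 nM fluorescein-DNA and 100nM Texas-615-DNA. Fluorescence polarization was read for both dyes.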
BRCA1 expr act – increases BRCA1 expression | MCF7-BRCA1-FFLuc reporter, luminescence, 48 h; response scale: scaled: vehicle 0%, 10 µM genistein 100% | Potency, µM (highest dose often 46.1 µM), hits mostly activators | 1.1% of 380,000 active; also: nearly all actives have a fitted effect of over 80% in size
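Using MCF7 cells harboring a BRCA1 firefly luciferase reporter, plated 2 h before compound pinning, the screen measured luminescence after 48 h incubation. Responses were normalized to DMSO and 10 microM genistein, then fitted for concentration-effect.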
RGS12 GoLoco inh – blocks human Gai1 binding to RGS12 GoLoco peptide, red readout; AID 880; Gai1:RGS12 GoLoco peptide FP, rhodamine, 10 min; 0.44% of 230,000 active; Potency, µM (top dose mostly 61.6 µM), usual class: inhibitors; active = well fitted inhibition curve with a large enough effect, not every such curve was filed as active; inactive = no such curve, though single readings can be large or run the other way; also: nearly all actives have a fitted effect of over 30% in size
Target sequence (P63096 whole entry, looked up): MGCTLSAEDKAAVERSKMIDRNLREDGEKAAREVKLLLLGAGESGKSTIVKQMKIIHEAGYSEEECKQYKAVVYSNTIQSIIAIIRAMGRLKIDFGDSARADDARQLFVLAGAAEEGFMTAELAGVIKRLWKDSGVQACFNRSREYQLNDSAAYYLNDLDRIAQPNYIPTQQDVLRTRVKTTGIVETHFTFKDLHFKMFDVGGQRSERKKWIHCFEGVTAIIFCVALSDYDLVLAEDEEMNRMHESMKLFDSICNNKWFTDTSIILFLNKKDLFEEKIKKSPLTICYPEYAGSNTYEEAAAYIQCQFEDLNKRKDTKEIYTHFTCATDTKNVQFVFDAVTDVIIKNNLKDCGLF
A number is an active result; n = inactive; u = inconclusive; x = not tested or not shown; [ ] = remark or other dose. Unless noted, calls follow the shape of the dose curve; as a rule, active = well fitted curve in the direction sought with a large enough effect; inconclusive = small, poorly fitted or top-dose-only effect, or another doubt; inactive = no such curve, though single readings can be large; an effect the other way counts as inactive or inconclusive.

SMILES	Apoferritin bind	ERG Ets-DNA blk	BRCA1 expr act	RGS12 GoLoco inh
COc1ccc(CNc2ccc3c(c2)nc(C)n3C)cc1OC	n	n	n	x
O=C(COc1ccccc1)Nc1nc2c(s1)CCCC2	n	n	3.2µM	x
COc1cccc(C(=O)Nc2cnn(C(C)C)c2)c1	n	n	3.55µM	n
COc1cccc(C(=O)NCCC2=CCCCC2)c1	28µM	n	u	n
O=C(c1nc2ccccc2[nH]1)c1ccccc1[N+](=O)[O-]	n	n	11.2µM	n
CC1=CC(=O)c2c(O)ccc(O)c2C1=O	n	x	x	25µM
O=C(Nc1ccccc1)Nc1ccc(-n2ccc(C(F)(F)F)n2)cc1	n	n	3.55µM	n
COc1cccc(OCc2cc(C(=O)N(C)CCC3CCCCO3)no2)c1 (stereo not given)	n	n	n	x
C/C(=N\NC(=O)c1cccc(O)c1)c1cccc(NC(=O)c2ccc(F)cc2)c1	n	n	4µM	x
Cc1cc2oc(C(=O)Nc3ccc(S(N)(=O)=O)cc3)cc(=O)c2cc1C	n	n	x	x
O=C(CCS(=O)(=O)c1ccccc1)Nc1ncc([N+](=O)[O-])s1	n	n	n	x
O=C(c1cnccn1)N1CCC[C@@]2(CCN(c3cccc(-c4ccccc4)c3)C2)C1	x	x	x	n
O=S(=O)(c1cccc(Br)c1)N1CCN(c2nc(-c3cccs3)nc3ccccc23)CC1	x	x	n	x
CCNc1nc(C#N)nc(Nc2ccccc2)n1	x	x	n	x
C/C(=N\NC(=O)c1ccncc1)c1ccc(NC(=O)c2ccc(Cl)cc2)cc1	n	n	n	x
O=C(Cc1ccccc1[N+](=O)[O-])NCCC1=CCCCC1	n	n	n	n
Fc1ccc(COc2ccc(/C=N/n3cnnc3)cc2)cc1	u	n	16µM	x
Cc1ccc2nc(NC(=O)CN3CCOCC3)sc2c1	n	x	3.5µM	n
COc1ccc(/C(N)=N/OC(=O)c2ccc3c(c2)OCO3)cc1	n	n	3.2µM	n
O=C(/C=C/c1ccc(O)c(O)c1)O[C@H](Cc1ccc(O)c(O)c1)C(=O)O	n	x	x	16µM
Cc1ccc(S(=O)(=O)NNC(=O)c2ccc(C(=O)N(c3ccccc3)c3ccccc3)cc2)cc1	x	x	n	x
CSc1ccccc1NC(=O)c1ccc(N2CCCC2=O)cc1	x	n	10µM	x
CC(=O)NC1=C(C#N)CCC1	x	x	n	x
CCOC(=O)c1ccc(N2Cc3ccccc3C2=NC(=O)c2cccs2)cc1	n	n	10µM	n
CC(C)[C@H](O)CC[C@@H](C)C1CC[C@H]2C3CC=C4C[C@@H](O)CC[C@]4(C)C3CC[C@]12C (stereo not given in full)	n	x	x	n
SMILES	Apoferritin bind	ERG Ets-DNA blk	BRCA1 expr act	RGS12 GoLoco inh
C/C(=N\NC(=O)c1ccc(Cl)cc1)c1cccc(NC(=O)c2cccnc2)c1	n	n	u	n
Cc1ccc(-c2nnc(-c3cccnc3)o2)cc1	n	n	4.5µM	x
Cc1ccc(OC(=O)c2ccc(S(=O)(=O)N(C)C)cc2)c(-n2nc3ccccc3n2)c1	n	n	13µM	n
O/N=C/c1ccccc1OCc1ccc(Cl)cc1	u	n	11µM	n
COC(=O)N/N=C(C)/C=C/c1ccccc1	x	n	3.5µM	x
c1cncc(-c2nnc(-c3cccs3)o2)c1	n	n	14µM	n
CC1(C)N=C(N)N=C(N)N1c1cccc(CSc2ccccc2)c1	x	x	x	n[14.2 µM]
Cc1ccsc1/C=N/N=C/c1sccc1C	u	n	2.2µM	x
CC(C)(C)c1ccc(C(=O)C[n+]2cc(Br)cc(Br)c2)cc1	x	x	n	x
COc1ccc(/C=N/Nc2ncccc2[N+](=O)[O-])c(OC)c1	u	n	14µM	n
Cc1oc2cc(O)ccc2c(=O)c1-c1nncn1-c1ccccc1	n	35.5µM	n	n
C[N+](C)(CCOc1ccccc1)Cc1ccccc1	x	n	n	x
COc1ccc(CCn2nc(C)c([N+](=O)[O-])c2C)cc1	n	n	8.9µM	x
Cc1ccc2nc(NC(=O)COC(=O)CSc3nc(C)cc(C)n3)sc2c1	n	n	10µM	n
OCc1ccccc1OCCOc1ccc(Cl)c2cccnc12	n	n	n	n
CCOc1ccc(N2C(=O)c3ccccc3C2O)cc1 (stereo not given)	n	n	6.3µM	n
Clc1ccc(-c2nnc(-c3cccnc3)o2)cc1	n	n	7.9µM	x
Cc1ccc(NC(=O)C(=O)NCC2CCCO2)cc1C (stereo not given)	n	n	u	n
CC1=C(C)/C(=N\OS(=O)(=O)c2ccccc2)C=CC1=O	28.2µM	n	n	n
COc1ccc2cc(CCNC(=O)c3cccs3)c(=O)[nH]c2c1	n	n	2.82µM	n
CCC(=O)Nc1ccc2c(c1)Cc1cc(NC(=O)CC)ccc1-2	n	n	n	x
O=C(COc1ccccc1C(=O)Nc1ccccc1)Nc1ccccc1F	x	x	n	x
CN(C)c1ccc(/C=C/c2cc[n+](C)c3ccc4ccccc4c23)cc1	x	x	n	x
O=C(NC(=S)NCC1CCCO1)c1ccc(Cl)cc1 (stereo not given)	n	n	u	n
COc1ccc(CNCc2ccccc2)cc1COc1ccc(NC(C)=O)cc1	x	x	n	x
Cc1cc(/C=C2\C=Cc3ccccc32)cc(C)c1[N+](=O)[O-]	x	x	n	x
O=C(NC(=S)Nc1cccnc1Cl)c1ccco1	n	n	10µM	n
COc1cc(-c2nnc(-c3cccs3)o2)cc(OC)c1OC	n	n	n	n
